Compound activity: PubChem, several laboratories
An excerpt weighted towards active compounds, which were near 5.9% of everything screened.
GAA850 FXN act = activators of GAA850 frataxin (FXN) promoter. HEK293 lucGAA850 FXN promoter luciferase reporter, 24 h; percent of 10 µM SAHA response. activation, % at 6 µM. 0.56% of 360,000 active. AID 540364;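 active means activation above the average of all compounds screened plus 3 SD, cutoff fixed separately per campaign, cut at about 7.5% in these data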
HSF1 activator = increases HSF-1 driven luciferase reporter signal. NIH3T3-HGL HSF-1 luciferase reporter, MG132, 8 h; 100% = twice DMSO control signal. activation, % at 9 µM. 1.7% of 300,000 active. AID 504408;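 active means mean replicate activation of at least 50% with a set share of replicates each reaching 50%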
AHR act = human AHR activation | P35869 | AHR-responsive luciferase reporter cells, luminescence | activation, % at 5 µM | 2.5% of 320,000 active | AID 2796; in the data active means activation above about 47%
Target sequence (P35869 whole entry, looked up): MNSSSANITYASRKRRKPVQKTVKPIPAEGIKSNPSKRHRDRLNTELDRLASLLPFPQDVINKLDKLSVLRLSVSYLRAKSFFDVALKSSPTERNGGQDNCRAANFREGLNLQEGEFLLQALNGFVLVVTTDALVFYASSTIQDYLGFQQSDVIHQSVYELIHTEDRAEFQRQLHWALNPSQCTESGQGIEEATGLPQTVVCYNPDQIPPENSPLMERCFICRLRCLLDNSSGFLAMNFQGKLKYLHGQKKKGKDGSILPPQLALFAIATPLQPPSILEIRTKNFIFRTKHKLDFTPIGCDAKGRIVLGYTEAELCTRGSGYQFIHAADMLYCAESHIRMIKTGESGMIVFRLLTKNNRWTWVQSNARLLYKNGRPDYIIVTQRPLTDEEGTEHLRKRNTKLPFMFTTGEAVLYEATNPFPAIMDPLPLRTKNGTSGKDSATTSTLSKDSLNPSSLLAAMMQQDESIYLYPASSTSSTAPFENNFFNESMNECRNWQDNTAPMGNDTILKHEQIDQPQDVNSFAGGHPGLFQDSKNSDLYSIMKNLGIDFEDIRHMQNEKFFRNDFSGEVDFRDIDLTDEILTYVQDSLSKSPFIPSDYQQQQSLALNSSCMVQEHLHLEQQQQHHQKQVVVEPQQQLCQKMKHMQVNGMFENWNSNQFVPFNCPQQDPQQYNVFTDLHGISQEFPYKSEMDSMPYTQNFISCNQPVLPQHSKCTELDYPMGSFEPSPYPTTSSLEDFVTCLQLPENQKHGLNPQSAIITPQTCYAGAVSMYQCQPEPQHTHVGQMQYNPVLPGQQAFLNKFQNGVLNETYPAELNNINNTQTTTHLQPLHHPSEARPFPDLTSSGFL
HSP90 inh = blocks HSP90-mediated luciferase refolding in reticulocyte lysate; Rabbit reticulocyte lysate, luciferase refolding luminescence, 3 h; inhibition, % at 5.6 µM; 0.91% of 290,000 active;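 active means inhibition above the screen-wide mean plus 3 SD, computed separately per campaign, cut at about 16% in these data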;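 further: inhibitors lower the luminescence because luciferase stays unfolded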
NR0B1 inh = inhibits human nuclear receptor DAX1 | P51843 | HEK293 Gal4-DAX1 luciferase reporter, luminescence | inhibition, % at 6.75 µM | 0.99% of 340,000 active;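 active means inhibition above the mean over all tested compounds plus 3 SD, cut at about 4.2% in these data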;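 further: inhibition shows as a rise in luminescence from relieved DAX1 repression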
HSF1 inhib = HSF1 inhibition | NIH3T3-HGL HSE-luciferase, MG132-induced, luminescence 8 h; hits give low values | activity change, negative = inhibition, % at 7.5 µM (by protocol) | 0.77% of 300,000 active;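 active means more than half of replicate wells show activity change below -50%, luminescence cut by over half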;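 further: luciferase reports HSF-1 transcriptional activity via heat shock element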
Numbers stand for hits.

`COc1ccc(OC)c(S(=O)(=O)N2CCCC(C(=O)NCc3ccco3)C2)c1` (stereo not given) gave GAA850 FXN act inactive, HSF1 activator inactive, AHR act inactive, HSP90 inh inactive, NR0B1 inh inactive and HSF1 inhib inactive.
`Cc1noc(C)c1NC(=O)N(C)C[C@H]1Oc2ccc(NC(=O)NC(C)C)cc2C(=O)N([C@H](C)CO)C[C@@H]1C` gave GAA850 FXN act inactive, AHR act inactive and NR0B1 inh inactive.
Cc1ccc2occ(/C=N/O)c(=O)c2c1 was read as GAA850 FXN act inactive, HSF1 activator inactive, AHR act inactive, HSP90 inh inactive, NR0B1 inh inactive and HSF1 inhib inactive.
Cc1nnc(NC(=O)C2CCN(C(=O)c3ccco3)CC2)s1 was read as GAA850 FXN act inactive, HSF1 activator inactive, AHR act inactive, HSP90 inh 16.4, NR0B1 inh inactive and HSF1 inhib inactive.
`Cc1cc2ccccc2n1CCNC(=O)C(C)(C)C` gave GAA850 FXN act inactive, HSF1 activator inactive, AHR act inactive, NR0B1 inh inactive and HSF1 inhib inactive.
`CCCCCN(C(=O)CCC(=O)OCC(=O)c1ccc(C(C)(C)C)cc1)c1c(N)n(CCCC)c(=O)[nH]c1=O` gave GAA850 FXN act inactive, HSF1 activator 76, AHR act inactive, NR0B1 inh inactive and HSF1 inhib inactive.
CCCCCC(=O)O/N=C(\C)c1ccn(S(=O)(=O)c2ccccc2)c1 was read as GAA850 FXN act inactive, HSF1 activator inactive, AHR act inactive, HSP90 inh inactive, NR0B1 inh inactive and HSF1 inhib inactive.
For CCOC(=O)/C=C1/N(C)c2ccccc2C1(C)C the results were GAA850 FXN act inactive, HSF1 activator inactive, AHR act inactive, HSP90 inh inactive, NR0B1 inh 6.1 and HSF1 inhib inactive.
`Cc1ccc(-n2c(SCC(=O)Nc3cc(S(=O)(=O)N4CCOCC4)ccc3Cl)nc3ccccc3c2=O)cc1` gave GAA850 FXN act inactive, HSF1 activator 73, AHR act inactive, HSP90 inh inactive, NR0B1 inh inactive and HSF1 inhib inactive.
For N=C1S/C(=C\c2ccc(-c3cccc(Cl)c3)o2)C(=O)N1c1nccs1 the results were GAA850 FXN act inactive, HSF1 activator 223, AHR act inactive, HSP90 inh inactive, NR0B1 inh inactive and HSF1 inhib inactive.
O=C(COC(=O)c1ccc(-c2nnc(-c3ccccc3)o2)cc1)c1ccccc1 was read as GAA850 FXN act inactive, HSF1 activator 51, AHR act inactive, HSP90 inh inactive, NR0B1 inh inactive and HSF1 inhib inactive.
CCOC(=O)/C=C(\C)N1N=C(c2ccccc2)CC1c1ccccc1 (stereo not given) was read as GAA850 FXN act inactive, HSF1 activator 64.6, AHR act inactive, HSP90 inh inactive, NR0B1 inh inactive and HSF1 inhib inactive.
CC(=O)Nc1ccc2c(c1)C(=Nc1ccc(C)cc1)c1ccccc1-2 was read as GAA850 FXN act inactive and NR0B1 inh inactive.
Oc1c(Br)cc(Br)cc1/C=N/NC(=S)N[C@H]1CC2C=CC1C2 (stereo not given in full) was read as GAA850 FXN act inactive, HSF1 activator inactive, AHR act inactive, HSP90 inh inactive, NR0B1 inh inactive and HSF1 inhib inactive.
`CCN1CC=C2C(C#N)=C(N)C(C#N)(C#N)C(CCc3ccccc3)C2C1` (stereo not given) gave GAA850 FXN act inactive, AHR act inactive, HSP90 inh inactive and NR0B1 inh inactive.
For COC(=O)c1sccc1NC(=O)Nc1ccccc1F the results were GAA850 FXN act inactive, HSF1 activator 58, AHR act inactive, HSP90 inh inactive, NR0B1 inh inactive and HSF1 inhib inactive.
For Cc1cccc(CN2CCC(n3nccc3NC(=O)CCCc3ccccc3)CC2)c1 the results were GAA850 FXN act inactive and NR0B1 inh inactive.
Screening CNC(=O)/C(C#N)=C/c1c(N2CCN(c3ccc(OC)cc3)CC2)nc2c(C)cccn2c1=O returned GAA850 FXN act inactive, HSF1 activator inactive, AHR act 55, HSP90 inh inactive, NR0B1 inh inactive and HSF1 inhib inactive.
Screening O=C(/C=C/c1ccccc1)Nc1cc(S(=O)(=O)N2CCOCC2)ccc1N1CCOCC1 returned GAA850 FXN act inactive and NR0B1 inh 4.5.
Screening CCC(=O)NNc1nc2c(C)cc(C)cc2s1 returned GAA850 FXN act inactive, HSF1 activator inactive, AHR act 62.2, HSP90 inh inactive, NR0B1 inh inactive and HSF1 inhib inactive.
For O=C(Nc1ccc2oc(-c3ccncc3)nc2c1)c1ccc([N+](=O)[O-])o1 the results were GAA850 FXN act inactive, HSF1 activator 83.6, AHR act inactive, HSP90 inh inactive, NR0B1 inh inactive and HSF1 inhib inactive.
O=C(O)c1ccccc1-c1ccccc1C(=O)NCc1ccccc1F was read as GAA850 FXN act inactive, HSF1 activator inactive, AHR act inactive, HSP90 inh inactive, NR0B1 inh inactive and HSF1 inhib inactive.
Screening Cc1oncc1C(=O)NC(C)C returned GAA850 FXN act inactive, HSF1 activator inactive, AHR act inactive, HSP90 inh inactive, NR0B1 inh inactive and HSF1 inhib inactive.
CC(C)c1nnc(NC(=O)C2CCN(C(=O)c3ccco3)CC2)s1 was read as GAA850 FXN act inactive, HSF1 activator inactive, AHR act inactive, HSP90 inh inactive, NR0B1 inh inactive and HSF1 inhib -64.0.
Screening COc1cccc(CN(C)C(=O)CC2C(=O)NCCN2C2Cc3ccccc3C2)c1 (stereo not given) returned GAA850 FXN act inactive, HSF1 activator inactive, AHR act inactive, HSP90 inh inactive, NR0B1 inh inactive and HSF1 inhib inactive.
COC(=O)c1ccc(COc2ccc(/C=N/Nc3cccc(C(=O)O)c3)cc2)cc1 was read as GAA850 FXN act inactive, HSF1 activator inactive, AHR act inactive, HSP90 inh 22.7, NR0B1 inh inactive and HSF1 inhib inactive.
CC(C)C(=O)Nc1cccc(-c2nc3ncccc3o2)c1 was read as GAA850 FXN act inactive, HSF1 activator inactive, AHR act inactive, HSP90 inh inactive, NR0B1 inh inactive and HSF1 inhib inconclusive.
`Cc1nc2sc(C(c3ccco3)N3CCc4ccccc4C3)c(O)n2n1` (stereo not given) gave GAA850 FXN act inactive, HSF1 activator inactive, AHR act 51.2, HSP90 inh inactive, NR0B1 inh inactive and HSF1 inhib inactive.
For COc1ccc(-c2cc(C(=O)N/N=C/c3ccc4c(c3)OCO4)c3ccccc3n2)c(OC)c1 the results were GAA850 FXN act inactive, HSF1 activator inactive, AHR act 48.5, HSP90 inh inactive, NR0B1 inh inactive and HSF1 inhib inactive.
Screening O=C(/C=C/c1ccc2c(c1)OCO2)Nc1nc(-c2ccccc2)cs1 returned GAA850 FXN act inactive, HSF1 activator inactive, AHR act inactive, HSP90 inh inactive, NR0B1 inh inactive and HSF1 inhib inactive.
For Cc1c(C(c2cccc([N+](=O)[O-])c2O)c2c(C)n(C)n(-c3ccccc3)c2=O)c(=O)n(-c2ccccc2)n1C the results were GAA850 FXN act inactive, HSF1 activator inactive, AHR act inactive, HSP90 inh inactive, NR0B1 inh inactive and HSF1 inhib inactive.
Cc1ccc(SCC(=O)c2c(C)[nH]c3ccccc23)cc1 was read as GAA850 FXN act inactive, HSF1 activator inactive, AHR act inactive, HSP90 inh inactive, NR0B1 inh inactive and HSF1 inhib inactive.
Nc1nc2c(ncn2CCC(CO)CO)c(=O)[nH]1 was read as HSF1 activator inactive, AHR act inactive and HSF1 inhib inactive.
